{
  "source": "PubChem BioAssay AID1851",
  "about": "(National Center for Advancing Translational Sciences (NCATS), 2009)",
  "note": "About 5,700 (36%) of roughly 16,000 compounds were called active. Roughly 24% stayed inconclusive and do not appear here. This is one part of the list. A number with no mark means an inactive call. Calls follow the shape of the dose curve; as a rule, active = well fitted curve in the direction sought with a large enough effect; inconclusive = small, poorly fitted or top-dose-only effect, or effect the other way; inactive = no such curve, though single readings can be large or run the other way. % is scaled to controls: 0 for no effect and ±100 for the full control effect.",
  "data": [
    {"target": "Cytochrome P450 1A2 (Homo sapiens) (UniProt P05177)", "sequence (P05177 whole entry, looked up)": "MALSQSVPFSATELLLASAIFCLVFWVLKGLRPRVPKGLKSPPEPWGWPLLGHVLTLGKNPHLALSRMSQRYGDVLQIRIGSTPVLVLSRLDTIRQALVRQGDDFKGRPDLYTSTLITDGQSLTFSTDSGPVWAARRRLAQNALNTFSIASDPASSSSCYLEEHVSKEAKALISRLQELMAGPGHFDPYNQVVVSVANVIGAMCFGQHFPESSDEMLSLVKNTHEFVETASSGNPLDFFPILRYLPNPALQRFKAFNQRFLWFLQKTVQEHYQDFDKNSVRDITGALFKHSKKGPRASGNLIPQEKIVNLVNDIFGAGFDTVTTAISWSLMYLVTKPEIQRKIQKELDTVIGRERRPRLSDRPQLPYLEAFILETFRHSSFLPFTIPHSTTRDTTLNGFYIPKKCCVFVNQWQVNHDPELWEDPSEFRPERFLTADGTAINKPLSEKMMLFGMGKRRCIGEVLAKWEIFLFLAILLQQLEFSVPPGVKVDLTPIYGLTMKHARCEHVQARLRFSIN", "assay": "Cytochrome panel assay with activity outcomes", "details": "recombinant CYP, pro-luciferin dealkylation, luminescence, p450-cyp1a2; series mostly up to 57.1 µM; activity, negative = inhibition: at the top concentration", "values": [
      {"compound": "CCOc1ccc2c(c1)C(C)=CC(C)(C)N2", "AC50": "5.01 µM (active)"},
      {"compound": "COC(=O)C[C@](O)(CCCC(C)(C)O)C(=O)O[C@@H]1C(OC)=C[C@]23CCCN2CCc2cc4c(cc2[C@H]13)OCO4", "activity, negative = inhibition": "-9.9%"},
      {"compound": "Cc1cc(C)c(-n2c(O)c(C=NCCN3CCOCC3)c(=O)[nH]c2=O)c(C)c1", "activity, negative = inhibition": "-0.0514%"},
      {"compound": "CCN1C[C@]2(C)CC[C@H](O)[C@@]34[C@@H]5CC6[C@@H](OC)C[C@@](O)([C@@H]5[C@@H]6O)[C@H](C[C@@H]23)[C@H]14", "activity, negative = inhibition": "-7.34% [at 25.6 µM]"},
      {"compound": "COc1ccc2[nH]c3c(c2c1)CCN=C3C", "AC50": "1.58 µM (active)"},
      {"compound": "CCCCCCCCCCCCCC(=O)O[C@H]1[C@@H](C)[C@@]2(O)[C@@H](C=C(CO)C[C@]3(O)C(=O)C(C)=C[C@@H]23)C2C(C)(C)[C@]21OC(C)=O", "note": "(stereo not given in full)", "activity, negative = inhibition": "-12.3%"},
      {"compound": "Cc1ccccc1OCCN=Cc1c(O)n(C)c(=O)n(C)c1=O", "AC50": "12.6 µM (active)"},
      {"compound": "C[C@H]1CC[C@@]2(NC1)O[C@@H]1C[C@@H]3[C@@H]4CC=C5C[C@@H](O)CC[C@]5(C)[C@@H]4CC[C@]3(C)[C@H]1[C@@H]2C", "activity, negative = inhibition": "-1.04% [at 11.4 µM]"},
      {"compound": "CC1=NCCc2c1[nH]c1cc(O)ccc21", "AC50": "12.6 µM (active)"},
      {"compound": "Oc1ccc2c3c1O[C@H]1c4oc5ccccc5c4C[C@]4(O)[C@H](C2)N(CC2CC2)CC[C@@]314", "activity, negative = inhibition": "-3.2%"},
      {"compound": "OC(Cn1c2ccccc2c2ccccc21)C[n+]1ccccc1", "note": "(stereo not given)", "AC50": "3.16 µM (active)"},
      {"compound": "N=C1c2ccccc2CN1NC(=O)c1ccc(Cl)cc1", "activity, negative = inhibition": "-3.35%"},
      {"compound": "CO[C@@H]1CC=C2CCN3CCC4=C(CC(=O)OC4)[C@]23C1", "AC50": "inactive"},
      {"compound": "Oc1ccc([C@H](O)[C@@H]2CCCCN2)cc1O", "activity, negative = inhibition": "-3.47% [at 11.4 µM]"},
      {"compound": "CS(=O)(=O)N1CCC2(CC1)CN(Cc1ccncc1)C2", "activity, negative = inhibition": "-10.1%"},
      {"compound": "C=C(C)[C@H]1CC[C@]2(C(=O)O)CC[C@]3(C)[C@@H](CC[C@H]4[C@@]5(C)CC[C@@H](O)C(C)(C)[C@@H]5CC[C@@]43C)[C@H]12", "activity, negative = inhibition": "10.2% [at 25.6 µM]"},
      {"compound": "CC[n+]1c(/C=C/N(C)c2ccccc2)sc2ccc(Cl)cc21", "AC50": "4.47 µM (active)"},
      {"compound": "COc1ccc2c3c([nH]c2c1)C(C)=NCC3", "AC50": "0.794 µM (active)"},
      {"compound": "C[C@@H]1[C@@H]2Cc3ccc(O)cc3[C@@]1(C)CCN2CC1CC1", "activity, negative = inhibition": "-14.6%"},
      {"compound": "O=C(O)C(O)(c1ccc(-c2ccccc2)cc1)c1ccc(-c2ccccc2)cc1", "activity, negative = inhibition": "-16.4% [at 11.4 µM]"},
      {"compound": "CN1CCN(c2ncc3ncc(=O)n(C)c3n2)CC1", "AC50": "12.6 µM (active)"},
      {"compound": "CCCN1CCC[C@@H]2Cc3[nH]ncc3C[C@H]21", "AC50": "inactive"},
      {"compound": "C=C(C)[C@H]1CC[C@]2(CO)CC[C@]3(C)[C@@H](CC[C@H]4[C@@]5(C)CC[C@@H](O)C(C)(C)[C@@H]5CC[C@@]43C)[C@H]12", "activity, negative = inhibition": "-6.53% [at 25.6 µM]"},
      {"compound": "OC(c1ccccc1)(c1ccccc1)C1CCNCC1", "activity, negative = inhibition": "-7.42% [at 25.6 µM]"},
      {"compound": "Cn1cc(C(=O)C(=O)N[C@H]2CN3CCC2CC3)c2ccccc21", "AC50": "15.8 µM (active)"},
      {"compound": "Cc1o[nH]c(=O)c1C[C@H](N)C(=O)O", "activity, negative = inhibition": "-5.8%"},
      {"compound": "C[C@]12CC[C@H]3c4ccc(O)cc4CC[C@@H]3[C@H]1CC[C@@H]2OP(=O)(O)O", "activity, negative = inhibition": "-11.2% [at 2.29 µM]"},
      {"compound": "O=C(O)CNC(=O)[C@@H](CS)Cc1ccccc1", "activity, negative = inhibition": "-4.85% [at 25.6 µM]"},
      {"compound": "Cn1c(=O)c2[nH]cnc2n(C)c1=O", "activity, negative = inhibition": "-27% [at 25.6 µM]"},
      {"compound": "Cc1cc(OCC(=O)OC(C)C)c2c3c(c(=O)oc2c1)CCCC3", "AC50": "3.55 µM (active)"},
      {"compound": "CCn1c(O)c(C(c2ccccn2)c2c(O)n(CC)c(=S)[nH]c2=O)c(=O)[nH]c1=S", "activity, negative = inhibition": "8.62%"},
      {"compound": "c1cc2cc(c1)C[n+]1ccc(c3ccccc31)NCc1ccc(cc1)CNc1cc[n+](c3ccccc13)C2", "activity, negative = inhibition": "-11.6%"},
      {"compound": "CCC[C@@H]1CC2=CC(=O)CC[C@]2(C)[C@@H]2CC[C@@]3(C)[C@H](CC[C@]3(O)CCC(=O)O)[C@H]12", "activity, negative = inhibition": "-1.14%"},
      {"compound": "O=[As](O)(O)c1ccc2nc3cc([As](=O)(O)O)ccc3nc2c1", "activity, negative = inhibition": "-15.1% [at 11.4 µM]"},
      {"compound": "CNC(=O)OCC[N+](C)(C)C", "AC50": "inactive"},
      {"compound": "COC(=O)[C@H]1[C@H](c2ccccc2)C(=O)[C@@]2(O)c3ccccc3O[C@@]12c1ccccc1", "activity, negative = inhibition": "-5.65% [at 11.4 µM]"},
      {"compound": "O=c1[nH]c(=O)n(CCC2=CCCCC2)c(O)c1C=Nc1cccc(F)c1", "AC50": "inactive"},
      {"compound": "COc1cc(-c2ccc(=O)[nH]n2)ccc1OC(F)F", "AC50": "2.51 µM (active)"},
      {"compound": "C[n+]1c(/C=C\\c2ccc(O)c3ncccc23)[se]c2ccccc21", "activity, negative = inhibition": "-22.7% [at 2.29 µM]"},
      {"compound": "COc1ccc2[nH]c3c(c2c1)CCNC3", "AC50": "3.16 µM (active)"},
      {"compound": "CN(C)C(=O)Oc1ccc[n+](C)c1", "activity, negative = inhibition": "2.74%"},
      {"compound": "C[C@@H]1O[C@H](O[C@@H]2CC[C@@]3(C=O)[C@H]4CC[C@@]5(C)[C@@H](C6=CC(=O)OC6)CC[C@@]5(O)[C@@H]4CC[C@]3(O)C2)C[C@H](O)[C@@H]1O", "activity, negative = inhibition": "-3.45% [at 25.6 µM]"},
      {"compound": "CC(C)CN1CCC2(CC1)CCN(S(C)(=O)=O)CC2", "activity, negative = inhibition": "-17.4%"},
      {"compound": "CN(C)Cc1c[nH]c2ccccc12", "activity, negative = inhibition": "-20.8% [at 25.6 µM]"},
      {"compound": "O=C(O)[C@H]1C[C@@H]1[C@H](NP(=O)(c1ccccc1)c1ccccc1)c1ccccc1", "activity, negative = inhibition": "-1.74%"},
      {"compound": "NCC1(CC(=O)O)CCCCC1", "activity, negative = inhibition": "-2.98% [at 25.6 µM]"},
      {"compound": "CC(C)NP(=O)(NC(C)C)OP(=O)(NC(C)C)NC(C)C", "activity, negative = inhibition": "5.14%"},
      {"compound": "C[C@@]12CC[C@H]3[C@@H](CC[C@@H]4C[C@H]5S[C@H]5C[C@]43C)[C@H]1CC[C@H]2O", "AC50": "0.0251 µM (active)"},
      {"compound": "C[N+]1(C)[C@@H]2CC(OC(=O)[C@@H](CO)c3ccccc3)C[C@@H]1[C@H]1O[C@H]12", "note": "(stereo not given in full)", "activity, negative = inhibition": "-22.8% [at 11.4 µM]"},
      {"compound": "NCCCNCCSP(=O)(O)O", "activity, negative = inhibition": "-7.82%"}
    ]}
  ]
}
